Shown are actives, neighbours in structure and some others; about 1.8% of the full set was active somewhere.
Fam108B inh: Fam108B inhibition, counter-screen for RBBP9 inhibitors. recombinant Fam108B, FP-Rh probe fluorescence polarization. hit rate 0.33% among 300,000. inhibition, % at 9.51 µM. AID 1947;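 active = inhibition above the screen mean inhibition plus 3 SD, computed separately per campaign, cut at about 18% in these data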;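 note: inhibitors lower polarization as less probe binds the enzyme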
PAD4 FP inh: PAD4 (human) enzyme inhibition. inhibition, % at 6.36 µM. hit rate 0.41% among 330,000. recombinant PAD4, RCA probe fluorescence polarization;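 active = percent inhibition above a cutoff equal to the mean of all tested compounds plus 3 SD, cut at about 15% in these data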;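 note: 0% = PAD4 with RCA probe and DMSO and 100% = probe without PAD4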
LYPLA2 counter: counter-screen for PME1 inhibitors: inhibitors of human LYPLA2 | O95372 | recombinant LYPLA2, FP-Rh probe fluorescence polarization | inhibition, % at 5.9 µM | hit rate 0.38% among 320,000 | AID 2177;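 active = inhibition above the screen-wide mean plus 3 SD, limit set per campaign, cut at about 26% in these data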;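 note: 0% = LYPLA2 with DMSO and 100% = wells lacking LYPLA2 enzyme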
GSTO1 inh: counter-screen for RBBP9 inhibitors: inhibitors of human GSTO1; recombinant GSTO1, activity-based probe fluorescence polarization; inhibition, % at 5.96 µM; hit rate 1.1% among 300,000;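 active = inhibition above the campaign mean inhibition plus 3 SD, cut at about 35% in these data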;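 note: 0% = GSTO1-1 with DMSO and 100% = wells lacking GSTO1-1 enzyme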
LYPLA1 inh: blocks human lysophospholipase 1, a PME1 counter-screen; recombinant LYPLA1, FP-Rh probe fluorescence polarization; inhibition, % at 5.9 µM; hit rate 0.16% among 320,000; AID 2174;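 active = inhibition above the mean of all tested compounds plus 3 SD, set per campaign, cut at about 14% in these data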;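 note: inhibitors block serine hydrolase probe labeling of LYPLA1 so polarization falls; 0% = enzyme with DMSO and 100% = wells lacking LYPLA1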
Target sequence (O75608 whole entry, looked up): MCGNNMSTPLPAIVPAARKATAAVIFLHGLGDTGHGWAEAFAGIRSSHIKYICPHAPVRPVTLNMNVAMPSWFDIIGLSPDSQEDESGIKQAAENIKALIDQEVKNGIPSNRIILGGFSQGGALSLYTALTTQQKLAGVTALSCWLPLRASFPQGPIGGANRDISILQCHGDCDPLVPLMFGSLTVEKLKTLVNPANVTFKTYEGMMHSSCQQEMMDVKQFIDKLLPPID
PME-1 inh: blocks human protein phosphatase methylesterase 1. Q9Y570. recombinant PME-1, FP-Rh probe fluorescence polarization. inhibition, % at 5.9 µM. hit rate 0.53% among 320,000. AID 2130;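 active = inhibition above the campaign mean of all compounds plus 3 SD, cut at about 26% in these data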;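 note: competitive labeling of PME-1 active site by serine hydrolase directed probe; 0% = PME-1 with DMSO and 100% = wells lacking PME-1 enzyme; inhibitors block probe labeling so polarization falls and inhibition rises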
Target sequence (Q9Y570 whole entry, looked up): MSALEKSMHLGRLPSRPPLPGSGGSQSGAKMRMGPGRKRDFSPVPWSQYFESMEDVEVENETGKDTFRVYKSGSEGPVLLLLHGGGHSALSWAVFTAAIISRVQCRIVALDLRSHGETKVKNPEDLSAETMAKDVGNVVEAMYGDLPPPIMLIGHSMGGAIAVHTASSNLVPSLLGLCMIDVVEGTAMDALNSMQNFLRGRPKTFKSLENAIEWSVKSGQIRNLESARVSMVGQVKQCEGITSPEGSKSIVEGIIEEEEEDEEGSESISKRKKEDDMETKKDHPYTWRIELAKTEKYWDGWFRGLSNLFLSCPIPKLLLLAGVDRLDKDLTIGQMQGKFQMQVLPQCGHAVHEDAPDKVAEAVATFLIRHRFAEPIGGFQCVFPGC
Numbers without * were called inactive; . = no result shown.

SMILES	Fam108B inh	PAD4 FP inh	LYPLA2 counter	GSTO1 inh	LYPLA1 inh	PME-1 inh
O=C(C[C@H]1C[C@H](C(=O)N2CCCCC2)[C@@]2(CCc3ccccc3)c3[nH]c4ccc(Cl)cc4c3CCN2C1=O)NCCC1=CCCCC1	.	5	.	.	.	.
Cc1cc(N/N=C/c2ccc(O)cc2O)c2ccccc2n1	-3	3	1	8	0	0
CCOc1ccc(C(=O)N/N=C/c2ccc(-c3ccc(S(=O)(=O)Nc4ncccn4)cc3)o2)cc1	-3	-2	-7	-18	-8	-7
CCc1nnc(NC(=O)CSc2nc(C)c3c(c2C#N)CCCC3)s1	5	0	3	14	0	33*
Cn1cnnc1SC/C(O)=C(\C#N)c1nc2ccccc2[nH]1	0	0	2	3	1	8
CC1CN(C(=O)c2ccccc2OCc2ccc(Cl)cc2Cl)CC(C)O1 (stereo unspecified)	.	-3	4	.	1	25
COc1ccc(NC(=O)C2CC3CCC2C3)c(OC)c1 (stereo unspecified)	3	-1	-6	8	-3	0
CCN(CC)c1ccc(/C=N/N(c2ccccc2)c2ccccc2)c(O)c1	-1	-11	-11	6	-2	-5
O=C(CSc1nnc(-c2ccccn2)n1Cc1ccco1)c1ccc(Cl)cc1	-3	-3	-2	35*	-3	0
CCCc1cc(=O)oc2cc(C)cc(OCC(=O)Nc3ccc(CN4CCOCC4)cc3)c12	-7	-4	-8	2	-7	7
CC(C)c1onc(C(=O)NCc2ccc(F)cc2)c1[N+](=O)[O-]	-2	5	6	37*	9	6
O=C(NC(=S)Nc1ccc2[nH]c(=O)[nH]c2c1)c1ccccc1F	-3	-2	4	-13	-1	8
CCOc1ccc(OCCCC(=O)ON=C(N)c2ccccc2C)cc1	.	5	-3	.	-3	-2
CC(C)(C)c1ccc(COn2c(=O)c(-c3ccco3)[n+]([O-])c3ccccc32)cc1	-7	-3	2	43*	-2	-3
O=C(COc1ccc(F)cc1Cl)NC1CCCCCC1	.	3	8	.	4	1
COc1cc2c(cc1OC)CN(C(=O)c1ccc3[nH]c(C)c(C)c3c1)CC2	-2	-3	1	-4	2	38*
O=C1C(Cl)=C(N2CCCC2)C(=O)N1c1ccc(F)cc1	-2	3	3	35*	1	0
Cc1cc(NC(=O)c2cc(-c3ccc(OC(C)C)cc3)nc3ccccc23)no1	-12	-7	-14	-4	-9	-12
O=C(N/N=C/c1c(O)ccc2ccccc12)Nc1ccccc1	11	0	-16	15	-14	28*
O=C(N/N=C1/C(=O)c2cccc3cccc1c23)c1ccc(Cl)cc1	10	2	31*	30	6	7
COc1ccc(Br)cc1/C=C(\C(=O)O)c1ccc(S(=O)(=O)N2CCCCC2)s1	.	-5	3	.	-1	-4
CCN(C[C@H]1N[C@@](CC)(C(=O)OC)[C@H]2C(=O)N(C)C(=O)[C@@H]12)S(=O)(=O)c1ccc(OC(F)(F)F)cc1	.	0	.	.	.	.
Cc1ccc(N2CCN(CCCN3C(=O)C4CCCN4C3=O)CC2)cc1 (stereo unspecified)	3	1	6	1	6	9
COc1ccc(C(C(=O)NC(C)(C)C)N(C(=O)CCC(=O)Nc2cc(C)on2)c2cc(C)cc(C)c2)cc1 (stereo unspecified)	-3	-3	3	-1	2	2
Cc1nc(C)c(-c2csc(Nc3cccc(O)c3)n2)s1	11	2	-3	-4	-4	-3
SMILES	Fam108B inh	PAD4 FP inh	LYPLA2 counter	GSTO1 inh	LYPLA1 inh	PME-1 inh
O=C(CSc1ccccn1)N1CCN(c2ncc(C(F)(F)F)cc2Cl)CC1	-2	1	-8	-1	5	-3
COc1ccc(NC(=O)Nc2cccc3c2O[C@H](CN(C)Cc2ccc(-c4ccccc4)cc2)[C@@H](C)CN([C@H](C)CO)C3=O)cc1	.	-4	.	.	.	.
COc1ccccc1C1Nc2cccc3cccc(c23)N1	2	-9	-4	50*	-6	8
O=C(N/N=C/c1c[nH]c2ccccc12)c1cc(-c2ccc3ccccc3c2)n[nH]1	11	3	-15	-76	-33	29*
Cc1nc2ccccc2c(=O)n1/N=C/c1ccc2ccccc2c1O	3	-7	5	67*	-1	-2
Cc1ccc(-n2c3nc(=O)[nH]c(=O)c-3cc3cc([N+](=O)[O-])ccc32)cc1	15	-1	2	16	4	63*
Cc1ccc(S(=O)(=O)NCC(=O)OCC(=O)N(C)C2CCS(=O)(=O)C2)cc1 (stereo unspecified)	11	-1	4	9	4	3
CCn1c(=S)sc2c(=O)n(CC(=O)NC(C)CCc3ccccc3)c(C)nc21 (stereo unspecified)	-4	0	-3	35*	-3	-2
Cc1cccc(NC(=O)COC(=O)c2cccc3c2C(=O)c2ccccc2C3=O)c1C	5	-2	6	6	-4	41*
O=[N+]([O-])c1c(NCCCO)cc(SCc2ccco2)c2nonc12	7	6	5	35*	-4	-2
CCOc1ccccc1NC(=O)c1cc(S(=O)(=O)NCc2ccco2)ccc1F	-6	-9	-1	35*	-5	-9
O=C(NCCN1CCCC1)c1ccccc1Cl	2	3	4	2	-3	5
C/C(=N\NC(=O)c1cccc(N/N=C(\C)c2cc(O)ccc2O)c1)c1cc(O)ccc1O	30*	-11	-16	10	-22	4
Cc1cccc(C)c1NC(=O)COC(=O)c1cccc2c1C(=O)c1ccccc1C2=O	-10	-6	-7	-16	1	71*
O=c1cc(-c2c(F)c(F)c(F)c(F)c2F)oc2c(F)c(F)c(F)c(F)c12	-20	46*	-56	-1	-31	-59
COc1ccc(CNc2oc(COc3ccccc3Cl)nc2C#N)cc1	-3	-4	1	35*	-5	8
Cc1ccc(C2C(C#N)=C(N)Oc3n[nH]c(-c4ccccc4)c32)o1 (stereo unspecified)	5	-14	-1	45*	-1	-1
CC[C@@]1(C(=O)OC)N[C@H](CN(C)S(=O)(=O)c2ccc(C(C)(C)C)cc2)[C@@H]2C(=O)N(C)C(=O)[C@@H]21	.	-7	.	.	.	.
CCOC(=O)C1=C(C)OC2(O)c3ccccc3C(=O)C12O (stereo unspecified)	2	-15	-2	74*	3	1
COc1ccc2ccccc2c1CNCCN1CCOCC1	-3	1	0	10	-2	0
COc1ccccc1NCCC(=O)O	-3	1	-2	0	3	-1
Cc1ccc(S(=O)(=O)N/N=C/c2ccccc2O)cc1[N+](=O)[O-]	0	-2	5	-5	1	4
COC(=O)c1c(NC(=O)CN2CCN(c3ccccc3Cl)CC2)sc(C)c1C	-1	-1	0	37*	2	-5
CN(CC(=O)Nc1ccc(Cl)c(Cl)c1)C(=O)C1CCC1	.	2	.	.	.	.
CCN(CC)C(=O)CSc1nc2c(sc(=S)n2-c2ccccc2)c(=O)n1Cc1ccco1	5	5	1	-3	-5	63*
